Test [1] in a line: qHTS of pediatric cancer cell lines to identify multiple opportunities for drug repurposing: Primary screen for Rh30 cells (AID 1347107). Also: nearly all actives have a fitted effect of over 75% in size. In short, it runs like this: (§1)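 Viability after 48 h compound treatment at 37C, 500-1,000 cells/well, read as ATP luminescence with CellTiter-Glo. Primary screens used 11-point (MIPE, 0.78 nM-46 µM) or 8-point (NPC, 0.59 nM-46 µM) final concentrations; follow-up screens used 11-point dilutions.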
In general terms: In qHTS, concentration-response curves come from the screen itself.

The nature of test [2]: qHTS of pediatric cancer cell lines to identify multiple opportunities for drug repurposing: Primary screen for Rh41 cells (AID 1347108). Also: nearly all actives have a fitted effect of over 70% in size. In short, it runs like this: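 Plated cells (500-1,000 per well, growth media) were allowed to settle for 5 hours, treated with compound dilutions for 48 hours, then lysed with CellTiter-Glo for 15 min at room temperature before luminescence reading.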

Test [3] in a line: qHTS of pediatric cancer cell lines to identify multiple opportunities for drug repurposing: Confirmatory screen for A673 cells (AID 1347110). Also: nearly all actives have a fitted effect of over 65% in size. In short, it runs like this: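 A673 cells at 500-1,000 cells/well were dosed 5 h after plating, in dilution series up to 46 uM final; primary runs used 8 or 11 points and confirmatory runs used 11 points. Viability was read by CellTiter-Glo luminescence after 48 h, against DMSO and 2.3 uM bortezomib controls.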

A short description of test [4]: qHTS of pediatric cancer cell lines to identify multiple opportunities for drug repurposing: Confirmatory screen for BT-12 cells (AID 1347112). Also: nearly all actives have a fitted effect of over 55% in size. In short, it runs like this:
as §1

Test [5] can be described thus: qHTS of pediatric cancer cell lines to identify multiple opportunities for drug repurposing: Confirmatory screen for NB-EBc1 cells (AID 1347115). Also: nearly all actives have a fitted effect of over 45% in size. The procedure, abridged: as §1
A short description of test [6]: qHTS of pediatric cancer cell lines to identify multiple opportunities for drug repurposing: Confirmatory screen for SJ-GBM2 cells (AID 1347116). Also: nearly all actives have a fitted effect of over 60% in size. The procedure, abridged: (§2)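 Viability measured as metabolically active cells via CellTiter-Glo luminescence following 48 hours of compound exposure, 11-point dilutions in confirmatory testing. 500-1,000 cells/well plated 5 hours before dosing; controls were DMSO and 2.3 µM bortezomib.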

A short description of test [7]: qHTS of pediatric cancer cell lines to identify multiple opportunities for drug repurposing: Confirmatory screen for control Hh wild type fibroblast cells (AID 1347121). Also: nearly all actives have a fitted effect of over 70% in size. In short, it runs like this:
as §1

Test [8] is described as follows: qHTS of pediatric cancer cell lines to identify multiple opportunities for drug repurposing: Confirmatory screen for U-2 OS cells (AID 1347122). Also: nearly all actives have a fitted effect of over 65% in size. The procedure, abridged:
as §1

Test [9] can be described thus: qHTS of pediatric cancer cell lines to identify multiple opportunities for drug repurposing: Confirmatory screen for Rh41 cells (AID 1347123). Also: nearly all actives have a fitted effect of over 60% in size. The procedure, abridged:
as §1

A short description of test [10]: qHTS of pediatric cancer cell lines to identify multiple opportunities for drug repurposing: Confirmatory screen for Rh30 cells (AID 1347126). Also: nearly all actives have a fitted effect of over 55% in size. In short, it runs like this:
as §1

Test [11] can be described thus: qHTS of pediatric cancer cell lines to identify multiple opportunities for drug repurposing: Confirmatory screen for NB1643 cells (AID 1347109). Also: nearly all actives have a fitted effect of over 45% in size. In short, it runs like this: as §1
The nature of test [12]: qHTS of pediatric cancer cell lines to identify multiple opportunities for drug repurposing: Confirmatory screen for SK-N-MC cells (AID 1347111).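 Also: cells exposed to compound for 48 h before the readout; nearly all actives have a fitted effect of over 70% in size.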 The procedure, abridged: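 SK-N-MC cells at 500-1,000 cells/well in growth media were pre-incubated 5 h, then exposed to compounds at 11-point dilutions for 48 h at 37 degrees C, 5% CO2. Viability was read as CellTiter-Glo luminescence.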

Test [13] can be described thus: qHTS of pediatric cancer cell lines to identify multiple opportunities for drug repurposing: Confirmatory screen for LAN-5 cells (AID 1347113). Also: nearly all actives have a fitted effect of over 65% in size. In short, it runs like this: as §1
The nature of test [14]: qHTS of pediatric cancer cell lines to identify multiple opportunities for drug repurposing: Confirmatory screen for BT-37 cells (AID 1347117). Also: nearly all actives have a fitted effect of over 55% in size. In short, it runs like this:
as §1

A short description of test [15]: qHTS of pediatric cancer cell lines to identify multiple opportunities for drug repurposing: Confirmatory screen for TC32 cells (AID 1347118). Also: nearly all actives have a fitted effect of over 65% in size. The procedure, abridged: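 Luminescent CellTiter-Glo read-out of metabolically active TC32 cells after 48 h compound exposure. Primary: MIPE 11-point, 0.78 nM–46 µM; NPC 8-point, 0.59 nM–46 µM. Confirmatory: 11-point dilutions.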

Test [16] is described as follows: qHTS of pediatric cancer cell lines to identify multiple opportunities for drug repurposing: Confirmatory screen for MG 63 (6-TG R) cells (AID 1347119). Also: nearly all actives have a fitted effect of over 55% in size. In short, it runs like this: as §1
A short description of test [17]: qHTS of pediatric cancer cell lines to identify multiple opportunities for drug repurposing: Confirmatory screen for RD cells (AID 1347124). The procedure, abridged:
as §1

Test [18] is described as follows: qHTS of pediatric cancer cell lines to identify multiple opportunities for drug repurposing: Confirmatory screen for Rh18 cells (AID 1347125). Also: nearly all actives have a fitted effect of over 55% in size. In short, it runs like this:
as §1

Test [19] in a line: qHTS of pediatric cancer cell lines to identify multiple opportunities for drug repurposing: Confirmatory screen for DAOY cells (AID 1347114). Also: nearly all actives have a fitted effect of over 65% in size. In short, it runs like this:
as §2

Inconclusive results are not listed. Calls of active or inactive are those of the source. Calls follow the shape of the dose curve; as a rule, active = well fitted curve in the direction sought with a large enough effect; inconclusive = small, poorly fitted or top-dose-only effect, or another doubt; inactive = no such curve, though single readings can be large; an effect the other way counts as inactive or inconclusive.
Potency is read from the fitted curve at half-maximal effect.

Regarding `CCc1c2c(nc3ccc(O)cc13)-c1cc3c(c(=O)n1C2)COC(=O)[C@]3(O)CC`, the Potency was 132 nM (active) in test [1]; 235 nM (active) in test [2]; 65.7 nM (active) in test [3]; 2610 nM (active) in test [4]; 1 nM (active) in test [5]; 3690 nM (active) in test [8]. In addition, the Potency is 261 nM (active) in test [9] and 1470 nM (active) in [10]. The Potency result in test [6] and in [7] was “inactive” throughout.

As for `CNC(=O)c1ccccc1Nc1nc(Nc2ccc(N3CCOCC3)cc2OC)ncc1Cl`, the Potency in [1] is 1320 nM (active); in [2], 935 nM (active); in [11], 369 nM (active); in [3], 1040 nM (active); in test [12], 737 nM (active); in [13] it was 414 nM (active). Further, the Potency in [5] is 8270 nM (active); in test [6], 9270 nM (active); in test [14], 13100 nM (active); in test [15] it was 827 nM (active); in test [16], 261 nM (active); in test [8], 13100 nM (active). In addition, the Potency in test [9] was 928 nM (active); in test [17], 827 nM (active); in test [18] it was 4140 nM (active). In addition, the Potency entry in test [7] and in [10] was “inactive” throughout.

Regarding `Cc1nc2cnc3ccc(C#Cc4cccnc4)cc3c2n1-c1ccc(C(C)(C)C#N)cc1`, the Potency is 469 nM (active) in [1]; 83.3 nM (active) in [2]; 2690 nM (active) in [3]; 1700 nM (active) in test [12]; 3020 nM (active) in [13]; 13500 nM (active) in test [19]. In addition, the Potency in [6] was 6760 nM (active); in test [14] it was 1510 nM (active); in test [15], 676 nM (active); in test [8], 2140 nM (active); in [9], 851 nM (active); in test [17], 12000 nM (active). Besides, the Potency in [18] is 1910 nM (active); in [10] it was 1350 nM (active).

For `O=c1[nH]nc(Sc2ncc([N+](=O)[O-])s2)n1-c1ccc2c(c1)OCCO2`, the Potency was 10500 nM (active) in [1]; 6620 nM (active) in [2]; 9270 nM (active) in test [3]; 5850 nM (active) in test [12]; 9270 nM (active) in [4]; 7370 nM (active) in test [13]. The Potency in test [19] was 23300 nM (active); in [5] it was 7370 nM (active); in test [6], 13100 nM (active); in [14] it was 16500 nM (active); in test [15], 6570 nM (active); in test [16], 11700 nM (active). Also, the Potency in test [8] is 9270 nM (active); in [9], 10400 nM (active); in [17] it was 9270 nM (active); in [10], 7370 nM (active).

As to `COC(=O)[C@]12CCC(C)(C)C[C@@H]1[C@@H]1C(=O)C=C3[C@@]4(C)C=C(C#N)C(=O)C(C)(C)[C@@H]4CC[C@@]3(C)[C@]1(C)CC2`, the Potency in [1] was 1480 nM (active); in test [2], 1180 nM (active); in test [11], 3290 nM (active); in test [3], 1650 nM (active); in [12], 3690 nM (active); in test [4], 7370 nM (active). Moreover, the Potency in test [13] was 2610 nM (active); in test [19], 2330 nM (active); in [5], 5850 nM (active); in test [6], 4140 nM (active); in test [14], 3690 nM (active); in [15], 3290 nM (active). For the same molecule, the Potency in [16] is 4650 nM (active); in test [7] it was 7370 nM (active); in test [8], 2080 nM (active); in [9], 2330 nM (active); in test [17], 1650 nM (active); in test [18], 5220 nM (active). Moreover, the Potency in [10] is 3290 nM (active).

As to `CC(C)CC(=O)Nc1n[nH]c2c1CN(C(=O)C1CCN(C)CC1)C2(C)C`, the Potency entry in [1], in [11], in test [7], in test [18] and in test [10] was “inactive” in each case. Besides, the Potency in [2] was 3720 nM (active); in test [3], 1040 nM (active); in [4], 2930 nM (active); in [8], 16500 nM (active); in [9] it was 1310 nM (active); in [17] it was 6570 nM (active).

For the molecule `CNC(=O)c1c(F)cccc1Nc1nc(Nc2cc3c(cc2OC)CCN3C(=O)CN(C)C)nc2[nH]ccc12`, the Potency in test [1] is 2960 nM (active); in test [2], 148 nM (active); in test [3] it was 11700 nM (active); in test [12] it was 414 nM (active); in test [13], 208 nM (active); in test [5] it was 5850 nM (active). The Potency in [6] was 928 nM (active); in [14] it was 26100 nM (active); in [15], 522 nM (active); in test [16], 3690 nM (active); in test [8] it was 928 nM (active); in test [9], 414 nM (active). Further, the Potency in [18] was 14700 nM (active); in test [10], 585 nM (active).

For `CC(C)(C)c1cnc(CSc2cnc(NC(=O)C3CCNCC3)s2)o1`, the Potency entry in [1] and in test [7] was “inactive” throughout. For the same molecule, the Potency is 590 nM (active) in [2]; 165 nM (active) in test [11]; 414 nM (active) in [3]; 329 nM (active) in test [12]; 369 nM (active) in test [4]; 261 nM (active) in test [13]. The Potency in [19] is 1170 nM (active); in test [6], 414 nM (active); in test [14], 261 nM (active); in test [15] it was 465 nM (active); in [8] it was 1310 nM (active); in test [9], 329 nM (active). Besides, the Potency in [17] was 585 nM (active).

In the case of `CC1(C)CCC(c2ccc(Cl)cc2)=C(CN2CCN(c3ccc(C(=O)NS(=O)(=O)c4ccc(N[C@H](CCN5CCOCC5)CSc5ccccc5)c(S(=O)(=O)C(F)(F)F)c4)cc3)CC2)C1`, the Potency was 9350 nM (active) in [1], 5900 nM (active) in [2], 8270 nM (active) in test [3] and 9270 nM (active) in [19]. Besides, the Potency entry in test [11], in test [4], in test [13], in test [14], in test [15] and in test [16] was “inactive” in each case. Further, the Potency result in test [7], in test [8], in test [9], in test [17] and in test [18] was “inactive” throughout.

The record behind these values is PubChem BioAssay (NCATS).
